Source: PubChem BioAssay (NCI)
The panel holds about 83,000 compounds, 20% with a hit somewhere; the sample as a whole holds those more often.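 A percent growth of 40 corresponds to 60% growth inhibition; 0 means no net growth; -100 means all cells died. Active threshold: below 10.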 Activity calls are given as the source filed them.

What was measured:
Assay in all cases: NCI-60 one-dose screen, 48 h (100 = growth as untreated, 0 = no growth, -100 = all killed)
Conditions in all cases: 10 µM unless noted
NCI-H23 lung = system: NCI-H23 lung
NCI-H226 lung = system: NCI-H226 lung
NCI-H322M lung = system: NCI-H322M lung
HOP-62 NSCLC = system: HOP-62 NSCLC
NCI-H460 lung = system: NCI-H460 lung
HOP-92 NSCLC = system: HOP-92 NSCLC
NCI-H522 lung = system: NCI-H522 lung
A549/ATCC NSCLC = system: A549/ATCC NSCLC
786-0 renal = system: 786-0 renal
COLO 205 colon = system: COLO 205 colon

Measured: growth

c1ccc(-c2nc(N3CCNCC3)c3nc(-c4ccccc4)oc3n2)cc1
inactive: NCI-H322M lung 82% | HOP-92 NSCLC 42%
active: NCI-H23 lung -56.6% | NCI-H226 lung -61.3% | HOP-62 NSCLC -78.2% | NCI-H460 lung -73.7% | NCI-H522 lung -82.1% | A549/ATCC NSCLC -77.2% | 786-0 renal -98.7% | COLO 205 colon -84%

NC1=NC(SCc2ccccc2CCl)c2ncn(Cc3ccccc3CCl)c2N1 (stereo not given)
inactive: NCI-H23 lung 70.8% | NCI-H226 lung 60.2% | NCI-H322M lung 80.8% | HOP-62 NSCLC 74.5% | NCI-H460 lung 80.7% | HOP-92 NSCLC 24% | A549/ATCC NSCLC 80.3% | 786-0 renal 64.2% | COLO 205 colon 43.9%
active: NCI-H522 lung -92%

Cn1cnc2c(N3CCN(C(=O)OCc4ccc5c(Cl)cc(Cl)c(O)c5n4)CC3)nc(Cl)nc21
inactive: NCI-H23 lung 86.4% | NCI-H226 lung 72.9% | NCI-H322M lung 70.2% | HOP-62 NSCLC 53.7% | NCI-H460 lung 27.6% | HOP-92 NSCLC 70.7% | NCI-H522 lung 80.3% | A549/ATCC NSCLC 51.2% | 786-0 renal 92.1% | COLO 205 colon 109%

Brc1ccc(-c2[nH]ncc2-c2c[nH]c3ccccc23)cc1
inactive: NCI-H23 lung 92.5% | NCI-H226 lung 92.8% | NCI-H322M lung 99.7% | HOP-62 NSCLC 111% | NCI-H460 lung 98.1% | HOP-92 NSCLC 63.2% | NCI-H522 lung 107% | A549/ATCC NSCLC 93.6% | 786-0 renal 102% | COLO 205 colon 109%

Fc1ccc(CNCCNc2ncnc3c2cnn3-c2ccccc2)cc1
inactive: NCI-H23 lung 103% | NCI-H226 lung 102% | NCI-H322M lung 100% | HOP-62 NSCLC 90.4% | NCI-H460 lung 104% | HOP-92 NSCLC 61.8% | NCI-H522 lung 99.9% | A549/ATCC NSCLC 91.7% | 786-0 renal 83.5% | COLO 205 colon 89.6%

COc1ccc(CCNC2=CC(=O)CCC2)cc1OC
inactive: NCI-H23 lung 92.5% | NCI-H226 lung 95% | NCI-H322M lung 110% | HOP-62 NSCLC 104% | NCI-H460 lung 111% | HOP-92 NSCLC 92.8% | NCI-H522 lung 102% | A549/ATCC NSCLC 105% | 786-0 renal 107% | COLO 205 colon 103%

c1ccc(-c2cn(-c3ccccc3)c(-c3ccccc3)n2)cc1
inactive: NCI-H23 lung 77.6% | NCI-H226 lung 93.4% | NCI-H322M lung 104% | HOP-62 NSCLC 82% | NCI-H460 lung 89.5% | HOP-92 NSCLC 69.4% | NCI-H522 lung 73.9% | A549/ATCC NSCLC 48% | 786-0 renal 71.5% | COLO 205 colon 95.2%

COc1ccc2c(c1)NC1=C(C(=O)OC1)C2c1cc(OC)c2c(c1)OCO2 (stereo not given)
active: NCI-H460 lung 4.54% | NCI-H522 lung -13.1% | COLO 205 colon -56.9%
inactive: NCI-H23 lung 33% | NCI-H226 lung 34% | NCI-H322M lung 52.4% | HOP-62 NSCLC 43.2% | HOP-92 NSCLC 43.8% | A549/ATCC NSCLC 12% | 786-0 renal 22.3%

COC(=O)C(Sc1ccc(Cl)cc1)C1SC(=S)N(Cc2ccccc2)C1=O (stereo not given)
inactive: NCI-H23 lung 97.3% | NCI-H226 lung 116% | NCI-H322M lung 105% | HOP-62 NSCLC 95.1% | NCI-H460 lung 107% | HOP-92 NSCLC 104% | NCI-H522 lung 96.7% | A549/ATCC NSCLC 98.2% | 786-0 renal 103% | COLO 205 colon 117%

NC(=S)N/N=C1\CCCC(C(F)(F)F)C1 (stereo not given)
inactive: NCI-H23 lung 101% | NCI-H226 lung 117% | NCI-H322M lung 101% | HOP-62 NSCLC 107% | NCI-H460 lung 109% | HOP-92 NSCLC 96% | NCI-H522 lung 94% | A549/ATCC NSCLC 100% | 786-0 renal 98.9% | COLO 205 colon 114%

CCCCN(CCCC)c1ccc(C(=N)c2ccc(N(CCCC)CCCC)cc2)cc1
active: NCI-H23 lung -77% | NCI-H226 lung -90.7% | HOP-62 NSCLC -96.8% | NCI-H460 lung -85.9% | HOP-92 NSCLC -83% | NCI-H522 lung -87% | A549/ATCC NSCLC -86.6% | 786-0 renal -91.2% | COLO 205 colon -96.2%
inactive: NCI-H322M lung 11.9%

COC(=O)c1cc(=O)nc(N/N=C/c2ccco2)s1
inactive: NCI-H23 lung 106% | NCI-H226 lung 97.8% | NCI-H322M lung 96.2% | HOP-62 NSCLC 103% | NCI-H460 lung 106% | HOP-92 NSCLC 85.7% | NCI-H522 lung 103% | A549/ATCC NSCLC 107% | 786-0 renal 114% | COLO 205 colon 116%

O=C(O)/C=C/C(=O)c1ccc(Cl)cc1
inactive: NCI-H23 lung 116% | NCI-H226 lung 113% | NCI-H322M lung 104% | HOP-62 NSCLC 112% | NCI-H460 lung 112% | HOP-92 NSCLC 119% | NCI-H522 lung 80.4% | A549/ATCC NSCLC 95.3% | 786-0 renal 105% | COLO 205 colon 120%

CN(C)c1nc2c(N)ncnc2n1C1OC(CO)C(O)C1O (stereo not given)
inactive: NCI-H23 lung 110% | NCI-H226 lung 104% | NCI-H322M lung 122% | HOP-62 NSCLC 103% | NCI-H460 lung 121% | HOP-92 NSCLC 98.1% | NCI-H522 lung 108% | A549/ATCC NSCLC 106% | 786-0 renal 99.2% | COLO 205 colon 108%

COc1ccc(-c2c(N)n[nH]c2-c2cc3c(c(OC)c2OC)OCO3)cc1
inactive: NCI-H23 lung 96.8% | NCI-H226 lung 99.9% | NCI-H322M lung 100% | HOP-62 NSCLC 101% | NCI-H460 lung 105% | HOP-92 NSCLC 87.2% | NCI-H522 lung 81.5% | A549/ATCC NSCLC 97.1% | 786-0 renal 105% | COLO 205 colon 101%

CC(C)(C)n1cc(-c2ccnc(NCCCNS(=O)(=O)c3cccc(F)c3)c2)c(-c2cccc(O)c2)n1
inactive: NCI-H23 lung 66.5% | NCI-H226 lung 60.9% | NCI-H322M lung 58.6% | HOP-62 NSCLC 73.8% | NCI-H460 lung 19.6% | HOP-92 NSCLC 79.5% | NCI-H522 lung 47.6% | A549/ATCC NSCLC 42.5% | 786-0 renal 29.5%
active: COLO 205 colon 8.99%

NC1=NN(O)C2=CC([N+](=O)[O-])C=CC2=N1 (stereo not given)
inactive: NCI-H23 lung 97% | NCI-H226 lung 110% | NCI-H322M lung 113% | HOP-62 NSCLC 98.9% | NCI-H460 lung 110% | HOP-92 NSCLC 94.1% | NCI-H522 lung 94.2% | A549/ATCC NSCLC 110% | 786-0 renal 103% | COLO 205 colon 111%

COc1cc(NC(N)=NCCC(C)(C)Oc2ccc(C(F)(F)F)cc2)ncc1C#N
inactive: NCI-H226 lung 60.3% | NCI-H322M lung 20.5% | HOP-62 NSCLC 31%
active: NCI-H23 lung 1.1% | NCI-H460 lung -79.3% | HOP-92 NSCLC -10.6% | NCI-H522 lung -83.7% | A549/ATCC NSCLC -42.6% | 786-0 renal 7.56% | COLO 205 colon -87.8%

Clc1cc(Cl)c2nc(-c3ccc(-c4ccc(/C=N/NC5=NCCN5)cc4)s3)cn2c1
inactive: NCI-H23 lung 94.1% | NCI-H226 lung 89.5% | NCI-H322M lung 99.1% | HOP-62 NSCLC 88.9% | NCI-H460 lung 98.8% | HOP-92 NSCLC 14.5% | NCI-H522 lung 103% | A549/ATCC NSCLC 87.7% | 786-0 renal 88.5% | COLO 205 colon 93.7%

C=C(C)[C@@H]1C[C@@H]2Cc3cc(F)ccc3N1O2
inactive: NCI-H23 lung 96.6% | NCI-H226 lung 99.1% | NCI-H322M lung 104% | HOP-62 NSCLC 94.4% | NCI-H460 lung 102% | HOP-92 NSCLC 56.1% | NCI-H522 lung 91.3% | A549/ATCC NSCLC 97.9% | 786-0 renal 103% | COLO 205 colon 106%

S=C1CC(=S)NC(=S)N1
inactive: NCI-H23 lung 103% | NCI-H226 lung 103% | NCI-H322M lung 124% | HOP-62 NSCLC 104% | NCI-H460 lung 102% | HOP-92 NSCLC 102% | NCI-H522 lung 101% | A549/ATCC NSCLC 111% | 786-0 renal 106% | COLO 205 colon 100%

Clc1cc(Cl)cc(-c2ccc(-c3ccc(/C=N/NC4=NCCN4)cc3)s2)c1
active: NCI-H460 lung 4.5% | A549/ATCC NSCLC -22.4% | COLO 205 colon -17.1%
inactive: NCI-H23 lung 39.1% | NCI-H226 lung 85.1% | NCI-H322M lung 98.3% | HOP-62 NSCLC 71% | HOP-92 NSCLC 38.9% | NCI-H522 lung 71.4% | 786-0 renal 75.8%

COc1ccc(-c2nc3sc(-c4cc(OC)c(OC)c(OC)c4)nn3c2/C=C2/C(=O)Nc3ccc(F)cc32)cc1
active: NCI-H23 lung 2.52% | NCI-H322M lung -59.4% | HOP-62 NSCLC 4.69% | NCI-H460 lung -26.6% | HOP-92 NSCLC -58.8% | NCI-H522 lung 8.56% | A549/ATCC NSCLC -63.6% | 786-0 renal -50.3% | COLO 205 colon -43.8%
inactive: NCI-H226 lung 110%

COc1ccc(-n2c(-c3ccccc3)c(-c3ccccc3)c3c(SCC(=O)N/N=C/c4ccc(Cl)cc4)ncnc32)cc1
inactive: NCI-H23 lung 68.2% | NCI-H226 lung 76.6% | NCI-H322M lung 97.2% | HOP-62 NSCLC 85.5% | NCI-H460 lung 102% | HOP-92 NSCLC 66.8% | NCI-H522 lung 83.5% | A549/ATCC NSCLC 93.1% | 786-0 renal 92.5% | COLO 205 colon 104%

CC(NNC(C)c1ccccc1)c1ccccc1 (stereo not given)
inactive: NCI-H23 lung 103% | NCI-H226 lung 98.8% | NCI-H322M lung 122% | HOP-62 NSCLC 105% | NCI-H460 lung 106% | HOP-92 NSCLC 96.4% | NCI-H522 lung 93.9% | A549/ATCC NSCLC 104% | 786-0 renal 109% | COLO 205 colon 105%

O=C(Nc1ccc(Cl)c(Cl)c1)NS(=O)(=O)c1cnccc1Oc1ccc(F)cc1
inactive: NCI-H23 lung 39.3% | NCI-H226 lung 74.9% | NCI-H322M lung 89.2% | HOP-62 NSCLC 80.6% | NCI-H460 lung 44.6% | HOP-92 NSCLC 52.7% | NCI-H522 lung 20.2% | A549/ATCC NSCLC 28% | 786-0 renal 83.9% | COLO 205 colon 90.4%

COc1ccc(-n2c(=O)sc3c(Cl)nc(C)nc32)c(OC)c1
inactive: NCI-H23 lung 79.8% | NCI-H226 lung 99.4% | NCI-H322M lung 96.5% | HOP-62 NSCLC 86.1% | NCI-H460 lung 57.4% | HOP-92 NSCLC 76.9% | NCI-H522 lung 78.5% | A549/ATCC NSCLC 98.7% | 786-0 renal 99.2% | COLO 205 colon 99.4%
